Bioassay records from PubChem BioAssay.
ALOX12 inh: Primary qHTS assay for inhibitors of human arachidonate 12S-lipoxygenase (ALOX12): Round 2; Polyunsaturated fatty acid lipoxygenase ALOX12 (Homo sapiens), P18054; purified 12hLO, xylenol orange hydroperoxide absorbance; Potency, µM (top dose mostly 108 µM), without a hit: at the top dose activity change, negative = inhibition, actives largely listed as inhibitors; 580,000 tested, 1.1% active; AID 1671190, 2021; also: potency is read from the fitted curve at half-maximal effect
Target sequence (P18054 whole entry, looked up): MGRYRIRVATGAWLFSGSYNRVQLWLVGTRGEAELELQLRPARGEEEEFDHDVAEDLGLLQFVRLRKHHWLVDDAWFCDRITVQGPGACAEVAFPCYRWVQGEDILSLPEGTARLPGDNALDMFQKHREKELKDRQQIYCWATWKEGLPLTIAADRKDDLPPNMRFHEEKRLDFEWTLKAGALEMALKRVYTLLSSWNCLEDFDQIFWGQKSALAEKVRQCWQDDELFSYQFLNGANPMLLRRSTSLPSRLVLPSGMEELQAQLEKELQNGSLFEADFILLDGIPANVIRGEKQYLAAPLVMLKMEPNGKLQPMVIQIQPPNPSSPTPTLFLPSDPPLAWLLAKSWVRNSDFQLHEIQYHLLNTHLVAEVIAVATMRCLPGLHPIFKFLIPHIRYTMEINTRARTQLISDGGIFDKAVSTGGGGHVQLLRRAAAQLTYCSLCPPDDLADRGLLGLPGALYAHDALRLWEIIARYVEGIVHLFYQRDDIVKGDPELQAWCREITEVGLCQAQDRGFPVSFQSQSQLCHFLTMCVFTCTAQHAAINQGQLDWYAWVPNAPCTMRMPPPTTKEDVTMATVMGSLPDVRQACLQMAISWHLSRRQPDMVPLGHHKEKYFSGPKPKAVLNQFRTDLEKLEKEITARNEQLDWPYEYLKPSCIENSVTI
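Purified human 12hLO at 150 nM in 25 mM Hepes, 0.01% Triton X-100, pH 7.0, preincubated 15 min at room temperature with compound. Reaction started with 40 uM arachidonic acid, 30 min at room temperature. Hydroperoxide measured by Fe-xylenol orange, 573/405 nm absorbance ratio.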
IL-1B inflam inh: qHTS for Inhibitors of Inflammasome Signaling: IL-1-beta AlphaLISA Primary Screen. AID 743279, 2014. activity change, % at 57.5 µM. THP-1 LPS/ATP IL-1B secretion, AlphaLISA, 16 h; stronger effect = lower value. 360,000 tested, 4.7% active; in the data active = activity change below about -50%; inconclusive = mostly about -30% to -49%
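THP-1 cells pretreated 1 hr with compounds (up to 57.5 uM final), then stimulated with LPS (250 ng/mL final) plus ATP (1.25 mM final); secreted IL-1B measured by AlphaLISA after 16 hr, decreased signal indicating inhibition.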
HT1080 IDH1KD tx: qHTS for induction of synthetic lethality in tumor cells producing 2HG: qHTS for the HT-1080-IDH1KD cell line. HT-1080 IDH1 knockdown viability, ATP luminescence, 48 h. 360,000 tested, 2% active. Potency, µM (doses to about 46.1 µM), for inactives: top-dose activity, negative = toxicity, most hits filed as cytotoxic;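 also: potency is read from the fitted curve at half-maximal effect; 0% = DMSO wells and -100% = cell-free medium wells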
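Cytotoxicity counter-line: IDH1KD HT-1080, 48 h, CellTiter-Glo. Curves classed by r2, magnitude and activity.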
DT40 TDP1 CPT: qHTS for Inhibitors of human tyrosyl-DNA phosphodiesterase 1 (TDP1): qHTS in cells in presence of CPT. Potency, µM (highest dose often 46.2 µM), without a hit: at the highest dose activity change, negative = growth inhibition, most hits filed as inhibitors. chicken DT40 Tdp1-/-;hTDP1 cells + 20 nM CPT, ATP luminescence, 48 h. AID 686979, 2013. 420,000 tested, 12% active; also: potency is read from the fitted curve at half-maximal effect; nearly all actives have a fitted effect of over 55% in size
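Cell growth measured by CellTiter-Glo luminescence after a minimum 48 h, 37 C compound exposure with 20 nM CPT in Tdp1-knockout DT40 cells stably expressing hTDP1, seeded 400/well; qHTS titration format.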
TDP1 cell noCPT: qHTS for Inhibitors of human tyrosyl-DNA phosphodiesterase 1 (TDP1): qHTS in cells in absence of CPT; DT40 Tdp1-/- hTDP1 cells, no CPT, ATP luminescence, 48 h; Potency, µM (highest dose often 46.2 µM), for the others: top-dose activity change, negative = growth inhibition, actives largely listed as inhibitors; 420,000 tested, 15% active; AID 686978, 2013; also: potency is read from the fitted curve at half-maximal effect; nearly all actives have a fitted effect of over 55% in size
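Growth kinetics read by CellTiter-Glo luminescence after ≥48 hr at 37 °C. Cells: DT40 Tdp1-/- stably carrying human TDP1, 400 per well, compound exposure in the absence of CPT (DMSO vehicle).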
HT1080NT lethal: qHTS for induction of synthetic lethality in tumor cells producing 2HG: qHTS for the HT-1080-NT fibrosarcoma cell line | HT-1080-NT fibrosarcoma viability, CellTiter-Glo ATP luminescence, 48 h | Potency, µM (top dose mostly 46.1 µM), for the others: top-dose activity, negative = less viability, usual class: cytotoxic | 360,000 tested, 1.6% active;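 also: NT is the 2HG producing partner of a matched IDH1 knockdown line; potency is read from the fitted curve at half-maximal effect; 0% = DMSO-treated cells and -100% = media-only wells without cells; nearly all actives have a fitted effect of over 55% in size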
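HT-1080-NT; 750 cells/well; 5% FBS RPMI; 48 h compound, 37 degrees C; CellTiter-Glo luminescence; curve fitting and curve-class assignment.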
Starred values were filed as active, the others as inactive; ? = inconclusive; . = no result shown. This is one part of a sample in which hits are shown more often than they occur. Unless noted, calls follow the shape of the dose curve; as a rule, active = well fitted curve in the direction sought with a large enough effect; inconclusive = small, poorly fitted or top-dose-only effect, or another doubt; inactive = no such curve, though single readings can be large; an effect the other way counts as inactive or inconclusive. Unless noted, % is scaled to controls: 0 for no effect and ±100 for the full control effect.

SMILES	ALOX12 inh	IL-1B inflam inh	HT1080 IDH1KD tx	DT40 TDP1 CPT	TDP1 cell noCPT	HT1080NT lethal
Cc1cc(C)c(C#N)c(SCCS(=O)(=O)c2ccc(Cl)cc2)n1	-4%	-76*	-23%	?	?	-17%
CCS(=O)(=O)Nc1ccc(C(=O)N2CC[C@](C)(O)[C@@H](O)C2)cc1	-2%	.	.	.	.	.
Cc1ccc(NC(=O)c2ccc3c(c2)CCN3S(C)(=O)=O)cc1	7%	-19	5%	?	-12%	0%
Cc1ccc(O)c(C(=O)CC(=O)c2ccc(C(C)(C)C)cc2)c1	17%	31	-4%	7.3µM*	4.6µM*	-22%
COc1ccccc1C(CCNCc1ccccc1)c1ccc(OC(C)C)cc1 (stereo not drawn)	?	-89*	?	16µM*	21µM*	?
CCN(CC)c1ccc2c(C)c(Cl)c(=O)oc2c1	-22%	19	-4%	-2%	?	-12%
COC(=O)[C@]12CCCCC=C1N(Cc1ccc(Cl)cc1Cl)C(=O)[C@H](CC(=O)NCc1cccc(C(F)(F)F)c1)C2	-5%	-4	?	?	?	?
COCCn1c(=O)[nH]c(=O)c2c3c(cnc21)C(=O)CC(c1ccc(F)cc1)C3 (stereo not drawn)	2%	.	.	.	.	.
O=C1/C(=C/c2ccccc2F)CCc2ccccc21	3.2µM*	.	.	.	.	.
COc1cc(-c2noc(-c3ccc(NCCc4ccccc4)c([N+](=O)[O-])c3)n2)cc(OC)c1OC	0%	.	.	5.2µM*	4.1µM*	.
COc1cccc(N(C(=O)c2snc(C(N)=O)c2N)C(C(=O)NCc2ccccc2)c2ccc(O)cc2)c1 (stereo not drawn)	-4%	-53*	-4%	?	18µM*	-17%
CCOc1ccc(Cl)cc1/C=C1/C(=O)ON=C1C	?	-14	7%	?	?	25%
CCCCn1nc(C(=O)Nc2cccc(C#N)c2)c2ccccc2c1=O	10%	.	.	.	.	.
O=C1C[C@H]2C=CCc3cccc(c32)CN1Cc1ccc(Br)cc1	.	.	.	?	11µM*	.
CNC(=O)c1ccc2nc(-c3cccc(C)c3)c(-c3cccc(C)c3)nc2c1	.	.	.	11µM*	10µM*	.
CCOc1ccc(C(C)=O)c2ccccc12	-8%	.	.	.	.	.
Cc1ccc2c(C)c(C(=O)N3C[C@@H](NS(C)(=O)=O)[C@H](C(C)C)C3)oc2c1	33%	.	.	.	.	.
O=c1cc(CSc2nnnn2-c2ccccc2)[nH]n1-c1ccc(F)cc1	18µM*	.	.	.	.	.
C#CCN1C(=O)C(O)(CC(=O)/C=C/c2ccco2)c2ccccc21 (stereo not drawn)	?	6	-8%	5.8µM*	3.7µM*	-2%
O=C(O)c1cc(O)c2c(c1)[C@H]([C@H]1c3cc(C(=O)O)cc(O)c3C(=O)c3c(O[C@@H]4O[C@H](CO)[C@@H](O)[C@H](O)[C@H]4O)cccc31)c1cccc(OC3O[C@H](CO)[C@@H](O)[C@H](O)[C@H]3O)c1C2=O (stereo partly drawn)	?	13	?	15µM*	15µM*	-19%
CCCC(=O)N1CC(=O)Nc2ccc(C)cc2C1c1ccccc1 (stereo not drawn)	-5%	30	13%	5%	-5%	9%
COc1ccc(CN2CCN(c3ccccn3)CC2)c(OC)c1C	-1%	0	?	?	13µM*	-8%
CCCCCCCCN1C(=O)[C@H](CC(=O)NCc2cccs2)C[C@@]2(C(=O)OC)CCCCC=C12	2%	-22	?	16µM*	15µM*	?
CCCN1C(SCC(=O)N(CC)CC)=NS(=O)(=O)c2ccccc21	-3%	.	.	.	.	.
CCOc1ccc(C(=O)Nc2cccc3ncccc23)cc1	2%	.	.	.	.	.
Cc1ccc(C(=O)Nc2ncc(Cc3ccccc3)s2)o1	-23%	0	.	-23%	-10%	.
CCOc1ccccc1C(=O)NC1CCN(c2cc(-c3ccc(Cl)cc3)[nH]n2)C1 (stereo not drawn)	30%	.	.	.	.	.
Cc1nnc(NC(=O)CSc2nc3c(c(=O)n(C)c(=O)n3C)n2C(C)C)s1	?	54	20%	-1%	-20%	4%
